Reference: PubChem BioAssay (EPA / NIEHS)
Calls of active or inactive are those of the source. Rule for the calls: active = hit-call score of the fitted dose curve at least 0.9, where 1 is the maximum; inactive = score below 0.9.

Columns and labels:
[1] = read-out: Thrombomodulin, THBD (gene 7056); experiment: BSK_CASM3C_Thrombomodulin: BioMAP Diversity Plus: CASM3C Assay for Thrombomodulin Biomarker Activity (AID 2283051); conditions: primary human coronary artery smooth muscle cells; actives raise or lower the signal;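 note: thrombomodulin protein level measured by ELISA 24 h after dosing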
[2] = read-out: Tissue Factor, F3 (gene 2152); experiment: BSK_CASM3C_TissueFactor: BioMAP Diversity Plus: CASM3C Assay for Tissue Factor Biomarker Activity (AID 2283052); conditions: primary human coronary artery smooth muscle cells; actives raise or lower the signal;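 note: cell surface tissue factor protein level read by ELISA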
[3] = read-out: Urokinase-type plasminogen activator receptor (uPAR), PLAUR (gene 5329); experiment: BSK_CASM3C_uPAR: BioMAP Diversity Plus: CASM3C Assay for Urokinase-type plasminogen activator receptor (uPAR) Biomarker Activity (AID 2283054); conditions: primary human coronary artery smooth muscle cells; actives raise or lower the signal;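 note: cell-surface uPAR protein level quantified by ELISA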
[4] = read-out: Vascular cell adhesion molecule 1 (VCAM1), VCAM1 (gene 7412); experiment: BSK_CASM3C_VCAM1: BioMAP Diversity Plus: CASM3C Assay for Vascular cell adhesion molecule 1 (VCAM1) Biomarker Activity (AID 2283055); conditions: primary human coronary artery smooth muscle cells; actives raise or lower the signal;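 note: VCAM-1 protein level quantified by ELISA on the cells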
[5] = read-out: Epidermal growth factor receptor (EGFR), EGFR (gene 1956); experiment: BSK_hDFCGF_EGFR: BioMAP Diversity Plus: hDFCGF Assay for Epidermal growth factor receptor (EGFR) Biomarker Activity (AID 2283057); conditions: primary human foreskin fibroblasts; actives raise or lower the signal
In short: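 Primary human foreskin fibroblasts were exposed to compound for 24 h, after which cell-surface EGFR was quantified by ELISA. Activity was fitted bidirectionally against the DMSO negative control as baseline.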

[6] = read-out: Interleukin-8 (IL8), CXCL8 (gene 3576); experiment: BSK_hDFCGF_IL8: BioMAP Diversity Plus: hDFCGF Assay for Interleukin-8 (IL8) Biomarker Activity (AID 2283058); conditions: primary human foreskin fibroblasts; actives raise or lower the signal
In short: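 Cells used are human skin primary fibroblasts. Chemical is added, cultures run 24 h, then IL-8 is quantified by ELISA, and gain or loss versus DMSO control is fitted in both directions.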

[7] = BSK_hDFCGF_Proliferation: Cell Proliferation Assessment in the BioMAP Diversity Plus: hDFCGF Assay (AID 2283059); conditions: primary human foreskin fibroblasts;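 note: curves fitted for both rise and fall of signal versus DMSO baseline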
In short: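 Primary human foreskin fibroblasts, sub-confluent; […]; 10% TCA fix, 0.1% SRB stain, A560 total protein. Gain/loss fitted bidirectionally vs DMSO control.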

[8] = BSK_hDFCGF_SRB: Viability Assessment in the BioMAP Diversity Plus: hDFCGF Assay (AID 2283061); conditions: primary human foreskin fibroblasts;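 note: cells exposed to compound for 24 h before the read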
In short: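 Readout is SRB absorbance at 560 nm, reflecting total protein in parallel cultures of human foreskin fibroblasts harvested 24 h after chemical dosing. Activity was fitted bidirectionally relative to DMSO.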

[9] = read-out: TIMP metallopeptidase inhibitor 1 (TIMP1), TIMP1 (gene 7076); experiment: BSK_hDFCGF_TIMP1: BioMAP Diversity Plus: hDFCGF Assay for TIMP metallopeptidase inhibitor 1 (TIMP1) Biomarker Activity (AID 2283062); conditions: primary human foreskin fibroblasts; actives raise or lower the signal
In short: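 Human skin fibroblasts (primary), hDFCGF system; compound exposure 24 h; TIMP-1 by ELISA; bidirectional fit vs DMSO negative control; overt cytotoxicity by SRB in parallel wells.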

[10] = read-out: Monokine induced gamma interferon (MIG), CXCL9 (gene 4283); experiment: BSK_hDFCGF_MIG: BioMAP Diversity Plus: hDFCGF Assay for Monokine induced gamma interferon (MIG) Biomarker Activity (AID 2283063); conditions: primary human foreskin fibroblasts; actives raise or lower the signal
In short: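 Chemicals were added to primary human foreskin fibroblast cultures, which were sampled 24 h later. MIG levels were then quantified by ELISA and responses fitted in both directions relative to DMSO.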

[11] = read-out: Matrix Metallopeptidase 1 (MMP1), MMP1 (gene 4312); experiment: BSK_hDFCGF_MMP1: BioMAP Diversity Plus: hDFCGF Assay for Matrix Metallopeptidase 1 (MMP1) Biomarker Activity (AID 2283064); conditions: primary human foreskin fibroblasts; actives raise or lower the signal
In short: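 Primary human foreskin fibroblasts in the hDFCGF system were dosed with test chemical, and MMP1 was measured by ELISA 24 h later. Values come from bidirectional curve fitting against the DMSO baseline.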

[12] = read-out: Vascular cell adhesion molecule 1 (VCAM1), VCAM1 (gene 7412); experiment: BSK_hDFCGF_VCAM1: BioMAP Diversity Plus: hDFCGF Assay for Vascular cell adhesion molecule 1 (VCAM1) Biomarker Activity (AID 2283065); conditions: primary human foreskin fibroblasts; actives raise or lower the signal;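 for AC50: VCAM-1 protein level quantified by ELISA after 24 h chemical exposure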
In short: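 Human foreskin fibroblast primary cells, chemical exposure 24 h; VCAM-1 by ELISA; bidirectional fit, DMSO = negative control/baseline.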

[13] = read-out: Intercellular Adhesion Molecule 1 (ICAM1), ICAM1 (gene 3383); experiment: BSK_KF3CT_ICAM1: BioMAP Diversity Plus: KF3CT Assay for Intercellular Adhesion Molecule 1 (ICAM1) Biomarker Activity (AID 2283067); conditions: primary human keratinocytes with fibroblasts; actives raise or lower the signal
In short: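 ICAM-1 levels are measured by ELISA 24 h after dosing a primary human co-culture of keratinocytes and foreskin fibroblasts. Activity in either direction is fitted relative to DMSO vehicle.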

[14] = read-out: Interferon-gamma inducible Protein 10 (IP10), CXCL10 (gene 3627); experiment: BSK_KF3CT_IP10: BioMAP Diversity Plus: KF3CT Assay for Interferon-gamma inducible Protein 10 (IP10) Biomarker Activity (AID 2283068); conditions: primary human keratinocytes with fibroblasts; actives raise or lower the signal
In short: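 In a primary skin co-culture of keratinocytes and fibroblasts, IP-10 is quantified by ELISA at 24 h after dosing. SRB staining of parallel wells monitors overt toxicity. Curves are fitted both directions against DMSO.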

[15] = BSK_KF3CT_SRB: Viability Assessment in the BioMAP Diversity Plus: KF3CT Assay (AID 2283069); conditions: primary human keratinocytes with fibroblasts;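 note: total protein by sulforhodamine B staining as a cytotoxicity measure; read 24 h after compound addition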
In short: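 Human primary keratinocyte plus foreskin fibroblast co-culture exposed to chemicals for 24 h. Total protein measured by 0.1% sulforhodamine B staining after 10% TCA fixation, read at 560 nm; bidirectional fitting versus DMSO baseline.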

[16] = read-out: Interleukin-1 alpha (IL1a), IL1A (gene 3552); experiment: BSK_KF3CT_IL1a: BioMAP Diversity Plus: KF3CT Assay for Interleukin-1 alpha (IL1a) Biomarker Activity (AID 2283070); conditions: primary human keratinocytes with fibroblasts; actives raise or lower the signal
In short: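 Human keratinocyte plus foreskin fibroblast primary co-culture, sampled 24 h after chemical dosing. IL-1a measured by ELISA; responses fitted bidirectionally against DMSO baseline (negative control), so gain or loss of signal both count.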

[17] = read-out: Collagen III, COL3A1 (gene 1281); experiment: BSK_hDFCGF_CollagenIII: BioMAP Diversity Plus: hDFCGF Assay for Collagen III Biomarker Activity (AID 2283056); conditions: primary human foreskin fibroblasts; actives raise or lower the signal
In short: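 ELISA read-out of collagen III from human skin fibroblast cultures sampled 24 h post-dosing. Values were derived by bidirectional fitting relative to the DMSO vehicle control.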

[18] = read-out: Macrophage colony-stimulating factor (MCSF), CSF1 (gene 1435); experiment: BSK_hDFCGF_MCSF: BioMAP Diversity Plus: hDFCGF Assay for Macrophage colony-stimulating factor (MCSF) Biomarker Activity (AID 2283060); conditions: primary human foreskin fibroblasts; actives raise or lower the signal
In short: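 Primary human foreskin fibroblasts dosed with chemical; 24 h later, M-CSF quantified by ELISA; curves fitted in both directions vs DMSO negative control.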

[19] = read-out: Plasminogen activator inhibitor-1 (PAI1), SERPINE1 (gene 5054); experiment: BSK_hDFCGF_PAI1: BioMAP Diversity Plus: hDFCGF Assay for Plasminogen activator inhibitor-1 (PAI1) Biomarker Activity (AID 2283066); conditions: primary human foreskin fibroblasts; actives raise or lower the signal
In short: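 Human foreskin fibroblasts in the hDFCGF system were dosed with compound for 24 h; PAI-1 was quantified by ELISA. Bidirectional curve fitting used DMSO as negative control and baseline.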

Measured: AC50

CC(=O)N1CCN(c2ccc(OC[C@H]3CO[C@](Cn4ccnc4)(c4ccc(Cl)cc4Cl)O3)cc2)CC1
inactive: [1] | [2] | [3] | [4] | [5]
active: [6] 33.5 µM | [7] 20 µM | [8] 32.9 µM | [9] 35.4 µM | [10] 36.9 µM | [11] 32.6 µM | [12] 35.5 µM | [13] 30.9 µM | [14] 34.5 µM | [15] 26.6 µM | [16] 33.6 µM

CC(C)(c1cc(Br)c(O)c(Br)c1)c1cc(Br)c(O)c(Br)c1
inactive: [5]
active: [1] 25 µM | [2] 31.7 µM | [3] 31.2 µM | [4] 29.3 µM | [17] 3.85 µM | [6] 11.5 µM | [7] 3.94 µM | [18] 7.47 µM | [8] 5.8 µM | [9] 6.42 µM | [10] 7.65 µM | [11] 6.31 µM | [12] 5.94 µM | [19] 5.46 µM | [13] 4.85 µM | [14] 2.53 µM | [15] 5.11 µM | [16] 5.97 µM

COCC(C)OCC(C)OCC(C)O (stereo not drawn)
not listed: [19]
inactive: all other assays above

c1ccc2ccccc2c1
not listed: [17] | [19]
inactive: all other assays above

O=c1ccc2ccccc2o1
active: [7] 8.81 µM
not listed: [17]
inactive: all other assays above

Cc1ccc(C(C)C)cc1
not listed: [17] | [19]
inactive: all other assays above

CC(C)(C)c1cc(/C=C2\SC(N)=NC2=O)cc(C(C)(C)C)c1O
inactive: [2] | [5] | [13] | [16]
active: [1] 0.507 µM | [3] 31.9 µM | [4] 31.1 µM | [6] 20 µM | [7] 7.49 µM | [18] 20 µM | [8] 20 µM | [9] 31 µM | [10] 14.2 µM | [11] 20 µM | [12] 15.6 µM | [14] 9.94 µM | [15] 7.93 µM

O=CCCCC=O
active: [1] 31.9 µM | [4] 22.4 µM | [6] 36.9 µM | [7] 25.3 µM | [18] 30.6 µM | [8] 33.4 µM | [9] 13.9 µM | [10] 32.4 µM | [11] 31.6 µM | [12] 20.7 µM | [19] 34 µM | [13] 33.6 µM | [14] 33 µM | [15] 34.1 µM | [16] 31.2 µM
inactive: [2] | [3] | [5]

Cc1cccc2ccccc12
not listed: [17] | [19]
inactive: all other assays above

CN(C[C@@H](CC[N+]12CCC(C3CCCCC3)(CC1)CC2)c1ccc(Cl)c(Cl)c1)C(=O)c1cc(C(F)(F)F)cc(C(F)(F)F)c1
active: [2] 20 µM | [3] 13 µM | [4] 14.3 µM | [17] 7.21 µM | [5] 5.37 µM | [6] 9.76 µM | [7] 5.55 µM | [18] 7.28 µM | [8] 5.86 µM | [9] 7.05 µM | [10] 10.3 µM | [11] 7.58 µM | [12] 7.41 µM | [13] 12.3 µM | [14] 7.78 µM | [15] 6.58 µM | [16] 11.2 µM
inactive: [1]

CCCCOC(=O)CC(CC(=O)OCCCC)(OC(C)=O)C(=O)OCCCC
inactive: all assays above

CCN(Cc1cccc(S(=O)(=O)O)c1)c1ccc(C(=C2C=CC(=[N+](CC)Cc3cccc(S(=O)(=O)O)c3)C=C2)c2ccccc2S(=O)(=O)[O-])cc1
inactive: all assays above
